Bioassay records from PubChem.
The sample as a whole holds a higher share of hits than the screen did.
HT1080 IDH1KD tx – qHTS for induction of synthetic lethality in tumor cells producing 2HG: qHTS for the HT-1080-IDH1KD cell line; HT-1080 IDH1 knockdown viability, ATP luminescence, 48 h; Potency, µM (titrated, usually from 46.1 µM), most hits filed as cytotoxic; 360,000 tested, 2% active; AID 686971, 2013
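Luminescent ATP read-out (CellTiter-Glo, 10 min at room temperature) after 48 h compound exposure at 37 °C gave viability of IDH1-knockdown HT-1080 cells. Activity was normalised to DMSO and cell-free wells, then fitted as concentration-response curves.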
12-LOX inh – Primary qHTS assay for inhibitors of human arachidonate 12S-lipoxygenase (ALOX12): Round 2 | purified 12hLO, xylenol orange hydroperoxide absorbance | 580,000 tested, 1.1% active | Polyunsaturated fatty acid lipoxygenase ALOX12 (Homo sapiens), P18054 | Potency, µM (top dose mostly 108 µM), hits mostly inhibitors | AID 1671190, 2021
Target sequence (P18054 whole entry, looked up): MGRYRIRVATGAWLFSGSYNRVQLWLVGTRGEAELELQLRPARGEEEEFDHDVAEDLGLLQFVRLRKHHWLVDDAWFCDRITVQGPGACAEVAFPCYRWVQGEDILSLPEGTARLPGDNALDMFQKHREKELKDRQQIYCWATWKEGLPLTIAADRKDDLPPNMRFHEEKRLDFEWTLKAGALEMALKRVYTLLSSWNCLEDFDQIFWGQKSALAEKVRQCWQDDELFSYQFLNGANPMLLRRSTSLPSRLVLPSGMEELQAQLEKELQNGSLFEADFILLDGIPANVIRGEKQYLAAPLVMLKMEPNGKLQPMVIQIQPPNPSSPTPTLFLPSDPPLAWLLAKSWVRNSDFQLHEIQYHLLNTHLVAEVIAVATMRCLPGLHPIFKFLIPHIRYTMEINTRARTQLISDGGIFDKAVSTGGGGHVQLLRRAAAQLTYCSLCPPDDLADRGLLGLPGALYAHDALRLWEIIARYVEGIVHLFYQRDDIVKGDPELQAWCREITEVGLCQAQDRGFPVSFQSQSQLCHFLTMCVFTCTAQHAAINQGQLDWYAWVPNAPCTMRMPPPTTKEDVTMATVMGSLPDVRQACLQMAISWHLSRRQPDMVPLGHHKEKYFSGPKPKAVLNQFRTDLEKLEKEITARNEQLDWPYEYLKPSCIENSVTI
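Purified human 12hLO at 150 nM in 25 mM Hepes, 0.01% Triton X-100, pH 7.0, preincubated 15 min at room temperature with compound. Reaction started with 40 uM arachidonic acid, 30 min at room temperature. Hydroperoxide measured by Fe-xylenol orange, 573/405 nm absorbance ratio.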
TDP1 cell noCPT – qHTS for Inhibitors of human tyrosyl-DNA phosphodiesterase 1 (TDP1): qHTS in cells in absence of CPT; DT40 Tdp1-/- hTDP1 cells, no CPT, ATP luminescence, 48 h; Potency, µM (top dose mostly 46.2 µM), actives largely listed as inhibitors; 420,000 tested, 15% active; AID 686978, 2013; further: nearly all actives have a fitted effect of over 55% in size
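Camptothecin absent (DMSO only). Human TDP1-complemented DT40 knockout cells, 400 cells/well, 37 °C for minimum 48 hr; ATP measured via CellTiter-Glo, 30 min dark incubation, luminescence.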
IL1B secr inh – qHTS for Inhibitors of Inflammasome Signaling: IL-1-beta AlphaLISA Primary Screen; THP-1 LPS/ATP IL-1B secretion, AlphaLISA, 16 h; hits give low values; 360,000 tested, 4.7% active; activity change, % at 57.5 µM; in the data active means activity change below about -50%; inconclusive means mostly about -30% to -49%
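THP-1 cells pretreated 1 hr with compounds (up to 57.5 uM final), then stimulated with LPS (250 ng/mL final) plus ATP (1.25 mM final); secreted IL-1B measured by AlphaLISA after 16 hr, decreased signal indicating inhibition.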
DT40 TDP1 CPT – qHTS for Inhibitors of human tyrosyl-DNA phosphodiesterase 1 (TDP1): qHTS in cells in presence of CPT. 420,000 tested, 12% active. Potency, µM (titrated, usually from 46.2 µM), actives largely listed as inhibitors. chicken DT40 Tdp1-/-;hTDP1 cells + 20 nM CPT, ATP luminescence, 48 h; further: nearly all actives have a fitted effect of over 55% in size
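Cell growth measured by CellTiter-Glo luminescence after a minimum 48 h, 37 C compound exposure with 20 nM CPT in Tdp1-knockout DT40 cells stably expressing hTDP1, seeded 400/well; qHTS titration format.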
HT1080-NT tox – qHTS for induction of synthetic lethality in tumor cells producing 2HG: qHTS for the HT-1080-NT fibrosarcoma cell line. Potency, µM (doses to about 46.1 µM), most hits filed as cytotoxic. HT-1080-NT fibrosarcoma viability, CellTiter-Glo ATP luminescence, 48 h. 360,000 tested, 1.6% active;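 further: NT is the 2HG producing partner of a matched IDH1 knockdown line; nearly all actives have a fitted effect of over 55% in size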
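Fibrosarcoma NT cells, 750 per well in 5% FBS RPMI, were exposed to compound for 48 hours. Viability: CellTiter-Glo luminescence.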
A number is an active result. Unless noted, the call rests on the fitted dose curve; in most records, active means well fitted curve in the direction sought with a large enough effect; inconclusive means small, poorly fitted or top-dose-only effect, or another doubt; inactive means no such curve, though single readings can be large; an effect the other way counts as inactive or inconclusive.

CCCCCCn1nc(C(=O)Nc2nc(-c3ccc(NC(C)=O)cc3)cs2)c2ccccc2c1=O was read as 12-LOX inh inactive.
`O=C(Nc1cccnc1)c1cc(-c2ccc(Br)cc2)nc2ccccc12` gave HT1080 IDH1KD tx inconclusive, 12-LOX inh inactive, TDP1 cell noCPT inconclusive, IL1B secr inh -77, DT40 TDP1 CPT inconclusive and HT1080-NT tox inconclusive.
COc1ccc(OC)c(NC(=O)c2cc3c(OC)c(OC)c(OC)cc3[nH]2)c1 was read as 12-LOX inh inactive.
Screening COc1ccc(Cc2nnc(-c3cccc(C)c3)o2)cc1OC returned HT1080 IDH1KD tx inactive, TDP1 cell noCPT inconclusive, IL1B secr inh inactive, DT40 TDP1 CPT inconclusive and HT1080-NT tox inactive.
For Cc1ccc(CNC(=O)C2CCCN(c3ncnc4c3nc3n4CCCCC3)C2)cc1 (stereo not drawn) the results were HT1080 IDH1KD tx inactive, 12-LOX inh inactive, TDP1 cell noCPT 9.2µM, IL1B secr inh inactive, DT40 TDP1 CPT inconclusive and HT1080-NT tox inactive.
O=C(CCc1ncc(-c2ccc(F)cc2F)o1)NCc1ccc(C(=O)N2CCCC2)cc1 was read as 12-LOX inh inactive.
Screening COc1ccc(OC)c(/C=C2\N=C(c3ccccc3)OC2=O)c1 returned HT1080 IDH1KD tx inactive, 12-LOX inh inactive, TDP1 cell noCPT inactive, IL1B secr inh inactive, DT40 TDP1 CPT inactive and HT1080-NT tox inactive.
CCc1nnc(N/N=C/c2c(C)[nH]c3ccccc23)n1N was read as HT1080 IDH1KD tx inactive, 12-LOX inh 32µM, TDP1 cell noCPT inactive, IL1B secr inh inactive, DT40 TDP1 CPT inactive and HT1080-NT tox inactive.
CNC(=S)N1CCC(Cc2ccccc2)CC1 was read as HT1080 IDH1KD tx inactive, 12-LOX inh inactive, TDP1 cell noCPT inactive, IL1B secr inh inactive, DT40 TDP1 CPT inactive and HT1080-NT tox inactive.
`COc1ccccc1CNc1nc2ccccc2nc1NS(=O)(=O)c1ccc(C)c(C)c1` gave 12-LOX inh inactive.
Screening COc1cccc(NC(=O)CSC2=Nc3ccccc3N=C(c3ccc(F)cc3)C2)c1 returned 12-LOX inh inactive, TDP1 cell noCPT inconclusive and DT40 TDP1 CPT 18.4µM.
`Cc1cccc(N2CCN(C(=O)CCN3C(=S)NC(C)(C)CC3C)CC2)c1C` (stereo not drawn) gave HT1080 IDH1KD tx inactive, 12-LOX inh inconclusive, TDP1 cell noCPT inconclusive, IL1B secr inh inactive, DT40 TDP1 CPT inconclusive and HT1080-NT tox inactive.
Screening CCc1nnc(SC(CC)C(=O)Nc2cc(C)ccc2C)c2cc3occc3n12 (stereo not drawn) returned 12-LOX inh inactive, TDP1 cell noCPT 15µM and DT40 TDP1 CPT 18µM.
For CCC(C)NC(=O)CSc1nc2ccccc2o1 (stereo not drawn) the results were 12-LOX inh inactive.
`O=C(Nc1cccc(Cl)c1)C1CCN(c2nc3ccccc3nc2C(F)(F)F)CC1` gave 12-LOX inh inactive, TDP1 cell noCPT 20.6µM and DT40 TDP1 CPT inconclusive.
`COCCN(CC(=O)NCC1CCCO1)C(=O)CCC(=O)Nc1ccccn1` (stereo not drawn) gave HT1080 IDH1KD tx inactive, 12-LOX inh inactive, TDP1 cell noCPT 23µM, IL1B secr inh inactive, DT40 TDP1 CPT 13µM and HT1080-NT tox inactive.
`Cc1c(C(=O)Nc2ccc(C(C)C)cc2)sc2nc3n(c(=O)c12)CCC3` gave 12-LOX inh inactive, TDP1 cell noCPT 21µM and DT40 TDP1 CPT 16µM.
Screening CN(C)c1ccc(C(c2ccc(N(C)C)cc2)C(O)c2ccccc2)cc1 (stereo not drawn) returned HT1080 IDH1KD tx inactive, 12-LOX inh inconclusive, TDP1 cell noCPT inconclusive, IL1B secr inh -55.3, DT40 TDP1 CPT inconclusive and HT1080-NT tox inactive.
C/C(=N\Nc1ncc(Cl)cc1Cl)c1ccccn1 was read as HT1080 IDH1KD tx 0.231µM, TDP1 cell noCPT 0.0259µM, IL1B secr inh inactive, DT40 TDP1 CPT 18.4µM and HT1080-NT tox inconclusive.
Screening Nc1c(C(=O)Nc2ccccc2)sc2nc3c(cc12)CN(Cc1ccccc1)CC3 returned 12-LOX inh inactive, TDP1 cell noCPT 23µM and DT40 TDP1 CPT inconclusive.
